Screening results from PubChem BioAssay.
KDM5B inhibitor – KDM5B demethylase inhibition | Q9UGL1 | KDM5B demethylase, FDH-coupled NADH fluorescence (FDH is formaldehyde dehydrogenase) | Potency, µM (titrated, usually from 57.7 µM), usual class: inhibitors | 2.6% of 220,000 active | AID 1347165; note: nearly all actives have a fitted effect of over 70% in size
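Here, H3K4me3 peptide (12.5 µM in substrate mix) is demethylated by KDM5BΔAP, 200 nM final, after 10 min compound exposure. Formaldehyde product is coupled through FDH (0.25 U/mL in mix) to NADH fluorescence; 30-min ΔRFU feeds dose-response curves.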
SNCA viab count – cell viability loss counter-screen. HEK-293-SNCA-luc viability, GF-AFC fluorescence, 24 h. Potency, µM (series often up to 57.1 µM), hits mostly cytotoxic. 0.12% of 150,000 active. AID 1671193; note: nearly all actives have a fitted effect of over 30% in size
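HEK-293-SNCA-luc cells (1500/well) plated 24 h, then exposed 24 h to a dilution series; GF-AFC added 30 min at 37C, fluorescence 405/540 nm; normalised to medium-only and DMSO wells, Hill fit.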
IP6K1 inh – blocks human inositol hexakisphosphate kinase 1 | IP6K1 kinase, ADP-Glo luminescence, 2 h; stronger effect = lower value | activity change, % (series mostly up to about 58 µM) | 0.81% of 140,000 active; in the data active = activity change below about -25%
Target sequence (Q92551 whole entry, looked up): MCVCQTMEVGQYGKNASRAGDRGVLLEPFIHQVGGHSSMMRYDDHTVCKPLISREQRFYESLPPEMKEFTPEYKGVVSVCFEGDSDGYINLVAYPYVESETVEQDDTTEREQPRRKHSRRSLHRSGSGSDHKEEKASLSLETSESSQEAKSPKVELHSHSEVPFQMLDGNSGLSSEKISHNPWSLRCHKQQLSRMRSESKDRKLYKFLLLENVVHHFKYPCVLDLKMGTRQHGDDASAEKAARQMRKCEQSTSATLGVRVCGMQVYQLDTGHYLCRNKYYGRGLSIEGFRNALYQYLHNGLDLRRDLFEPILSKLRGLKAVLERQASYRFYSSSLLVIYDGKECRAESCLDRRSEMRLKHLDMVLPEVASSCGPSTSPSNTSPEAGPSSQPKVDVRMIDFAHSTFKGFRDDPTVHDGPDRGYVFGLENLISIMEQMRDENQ
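ADP-Glo luminescence measures ADP made by human IP6K1 during a 2 h RT reaction with ATP/IP6 (mix at 1.3 mM/130 uM); top library doses 57.5 and 19.1 uM final.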
SNCA expr inh – reduces expression of the alpha-synuclein gene | HEK-293 SNCA-luciferase knock-in, luminescence, 24 h | 0.17% of 140,000 active | Potency, µM (titrated, usually from 57.2 µM), actives largely listed as inhibitors | AID 1671194; note: nearly all actives have a fitted effect of over 45% in size
Large screens that a line does not name were inactive. Rows were chosen to be rich in hits. Some 3% of all compounds tested hit in one or more screens of this group. Unless noted, calls come from the whole dose curve; as a rule, active = well fitted curve in the direction sought with a large enough effect; inconclusive = small, poorly fitted or top-dose-only effect, or another doubt; inactive = no such curve, though single readings can be large; an effect the other way counts as inactive or inconclusive.

Cc1ccc(OCCSc2nc3ccccc3n2CC(=O)N2CCCCC2)c(C)c1	KDM5B inhibitor inconclusive, SNCA viab count 14µM
CC(=O)N1CCN(Cc2nnc3cc(-c4nc(-c5ccccc5)no4)ccn23)CC1	KDM5B inhibitor 6.31µM
O=C1CN(C(=O)c2cnc3ccccn3c2=O)CCN1Cc1ccc(F)cc1	KDM5B inhibitor 28µM
Cc1ccc(C(=O)N2CCCC3(C2)Nc2cccnc2NC3=NC2CCCC2)cc1F (stereo not given)	KDM5B inhibitor 28.2µM
Cc1ccc(-c2cc3c(=O)n(CCNC(=O)c4nn(C)c5ccccc45)ccn3n2)cc1C	KDM5B inhibitor 22.4µM
O=C(NCc1ccc(Cl)cc1)c1ccc2cncn2c1	KDM5B inhibitor inconclusive
CC(C)n1nc(OC(C)(C)C(=O)NCCc2ccccn2)c2cc(CN3CCOCC3)ccc21	KDM5B inhibitor 28µM
COCCNC(=O)/C(C#N)=C\c1ccc(C(F)(F)F)cc1	none (no result: SNCA viab count, IP6K1 inh, SNCA expr inh)
COCCNC(=O)c1ccc2c(c1)N(C)C(CC(=O)NCCO)CO2 (stereo not given)	KDM5B inhibitor 28.2µM
O=C(NCc1nnc2ccc(-c3ccc(F)cc3)nn12)c1ccc(Cl)s1	KDM5B inhibitor 28µM
CN(C)CCNC(=O)c1ccnc(-c2nnc3ccc(Nc4ccccc4)nn23)c1	none
OC1(CN2CCCCC2)CCN(c2cccc(C(F)(F)F)n2)C1 (stereo not given)	KDM5B inhibitor 28µM
O=C(c1ccccc1)N1CCC2(CC1)C(=O)Nc1ccccc12	none
CCOc1ccc(C(=O)N2CC(COC)C3(CCNCC3)C2)cc1OCC (stereo not given)	none
CN(C)c1cccc(C(=O)NCC2CCN(c3cc(-c4ccc(F)cc4)[nH]n3)CC2)c1	KDM5B inhibitor 20µM
Cn1nc(-c2cccc(F)c2)c(N2CCCCC2)c1NC(=O)NCc1ccccc1	none (no result: KDM5B inhibitor)
COc1ccccc1CCC(=O)N1CCN(C(=O)c2ccccc2)CC1	none (no result: SNCA viab count, IP6K1 inh, SNCA expr inh)
CC(C)CN(C(=O)CC1COc2ccc(C(=O)N(C)C)cc2N1C)C1CC1 (stereo not given)	none
Cc1ccc(-c2noc(CNC(=O)c3ccc(C(C)(C)C)cc3)n2)cc1	none
COc1ccc(CCNC(=O)CS(=O)Cc2nc(-c3ccc(C)cc3)oc2C)cc1OC (stereo not given)	none
Cc1[nH]c(C=O)c(C)c1C	none (no result: SNCA viab count, IP6K1 inh, SNCA expr inh)
Cc1ccccc1C(=O)N1CCC2(CC1)CN(c1ncccn1)CC2CO (stereo not given)	KDM5B inhibitor 32µM
Cc1noc(C)c1-c1cc2c(cc(C)n2CCN(C)C)c(-c2cccnc2)n1	KDM5B inhibitor 32µM
CC(C)(C)CNc1ccc(C(=O)N2CCC(CN3CCCC3=O)CC2)cn1	KDM5B inhibitor 14µM
C[C@@]12CO[C@H](c3ccccc3)C[C@@H]1C[C@H](N1CCN(CCOCc3ccccc3)CC1)C2	none (no result: KDM5B inhibitor, SNCA viab count, SNCA expr inh)
Cc1cc(OCCN2CCOCC2)c(C)c2c1CC[C@@H]([C@H](C)C(=O)N1CCCCC1)C2	SNCA viab count inconclusive, SNCA expr inh inconclusive
CC(O)c1cc2n(n1)CCN(C(=O)c1nc3ccccc3n(C)c1=O)C2 (stereo not given)	KDM5B inhibitor 25µM
O=C(NCc1nnc2ccc(-c3ccccc3)nn12)c1cc(Cl)ccc1F	KDM5B inhibitor 25µM
Cn1ncc2c(C(=O)NC3CC3)cc(-c3ccc(C(F)(F)F)cc3)nc21	none (no result: KDM5B inhibitor, SNCA viab count, SNCA expr inh)
CC(=O)Nc1cccc(-c2nc(-c3c(C)noc3C)cc3cc(CO)oc23)c1	KDM5B inhibitor 39.8µM
COc1ccc(-c2ccc3c(c2)C(=O)N2CC[C@H](NC(=O)C4CCCC4)[C@H]2C(=O)N3)cc1	KDM5B inhibitor inconclusive
COCCNc1nc2c(S(=O)(=O)c3ccc(C)cc3)nnn2c2ccccc12	KDM5B inhibitor 79µM
Cc1noc(-c2ccc3c(c2)OCO3)c1C(=O)NCCCOC(C)C	KDM5B inhibitor inconclusive
O=C(NCC1Cn2cccc2CN1Cc1cccnc1)c1cccc(F)c1 (stereo not given)	none (no result: KDM5B inhibitor)
COC(=O)c1ccc2nc(C[C@@H]3C[C@@H](C(C)C)[C@H](CNC4CCCCC4)C=C3C)[nH]c2c1	KDM5B inhibitor inconclusive
COc1ccc(NC(=O)c2cc3c(N(C)Cc4ccccc4)nc(C)cn3n2)cc1	KDM5B inhibitor 32µM
COc1ccccc1-c1ccc(CN2CCCCC2C(=O)NCCc2ccccc2)cc1 (stereo not given)	SNCA expr inh inconclusive (no result: KDM5B inhibitor)
COc1ccc(CC(=O)Nc2ccc3ncnc(N4CCCCC4)c3c2)c(Cl)c1	KDM5B inhibitor 31.6µM
COC(=O)[C@@H]1Cc2c([nH]c3ccccc23)[C@H]2C[C@H](NCCNC(C)=O)C[C@@H](c3ccc(C(F)(F)F)cc3)N21	KDM5B inhibitor 10µM
O=C(C1CCCC1)N1CCN(c2nc3ncccc3o2)CC1	KDM5B inhibitor 31.6µM
CC(C)c1cccc(C(C)C)c1NC(=O)N1CCc2c(c3cc(F)ccc3n2C)C1	KDM5B inhibitor 25µM
CCc1ccc(CNC(=O)C2COc3ccc(OC)cc3C2)cc1 (stereo not given)	none
COc1ccc(-c2nc(C)c(C)cc2C#N)c2cccnc12	KDM5B inhibitor 32µM
CCC(=O)N1CC(C(=O)Nc2ccccn2)C2(CCOCC2)C1 (stereo not given)	none
CN(C)S(=O)(=O)N1CCN(C(=O)Cc2ccc(Cl)cc2Cl)CC1	none (no result: SNCA viab count, IP6K1 inh, SNCA expr inh)
COc1ccc(-n2cc(CN3CCC(CO)CC3)c(-c3cccc(F)c3)n2)cc1	KDM5B inhibitor inconclusive
O=C(NC1CCN(c2cc(-c3cccs3)[nH]n2)C1)c1ccc(F)cc1Cl (stereo not given)	KDM5B inhibitor 16µM
O=C(N1CCN(c2ncccn2)CC1)C1(c2ccc(Cl)cc2)CCOCC1	SNCA expr inh inconclusive
COc1ccccc1-c1cc(NCc2ccncc2)c2onc(C)c2n1	KDM5B inhibitor 28.2µM
COCCNc1cc(-c2noc([C@@H]3CCCN3C3CCN(C(C)=O)CC3)n2)ccn1	KDM5B inhibitor 40µM
CN(C)C(=O)N1CCC2(CC1)CN(C(=O)c1ccnc(N)c1)Cc1ccccc1O2	KDM5B inhibitor 79µM
Cc1ncc(C(=O)NCc2ccc3[nH]c(-c4ccccc4F)c(C)c3c2)c(C)n1	KDM5B inhibitor 20µM
CC(C)c1noc(-c2cn(C3CCCN(C(=O)c4cccc5[nH]ccc45)C3)nn2)n1 (stereo not given)	KDM5B inhibitor 18µM
Cc1nc(CN2CC3(CCN(C)C3)c3cc(C(=O)NCc4cccs4)ccc32)cs1 (stereo not given)	KDM5B inhibitor 35µM
